The text below walks through data of PubChem BioAssay (Tox21).

Structures are written as SMILES. “And” between values parts separate entries of the source, which are not always exact repeats. Equal entries are not always repeated. Records with an inconclusive call do not appear. Entries that show only a call come without a potency. The source made the active and inactive calls. The call rests on the fitted dose curve; in most records, active means well fitted curve in the direction sought with a large enough effect in the repeat runs; inconclusive means weak or mixed curves; inactive means no such curve, though single readings can be large; an effect the other way counts as inactive or inconclusive.

One assay can be described thus: A CellTox Green Cytotoxicity Assay to monitor cytotoxicity in HEK293 cells - 16 hour (AID 1224888). Further: nearly all actives have a fitted effect of over 35% in size. The settings on record: CellTox Green fluorescence; series mostly up to 76.8 µM; activity change: at the top concentration. The method, boiled down:
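Fluorescence intensity, read at 0, 8, 16, 24, 32 and 40 h of compound treatment, reflected dye binding to DNA of dead HEK293 cells; compounds (23 nL, DMSO) were added 5 h after plating cells with reagent.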
On to `CN1C(C(=O)Nc2ccccn2)=C(O)c2ccccc2S1(=O)=O`, for which the Potency entry is “inactive”.

`CC(=O)c1ccccn1`: the Potency entry is “inactive”.

For `O=C(/C=C/c1ccccc1)OCc1ccccc1`, the Potency entry is “inactive”. For `O=C=Nc1ccc(Cc2ccc(N=C=O)cc2)cc1`, the Potency entry is “inactive”. For the molecule `O=Cc1ccccc1O`, the Potency result is “inactive”. Same read-out and setting: the value for `OC(CCl)CCl` was “inactive”. On the same count and under the same terms, then `Cc1c(OCC(F)(F)F)ccnc1CS(=O)c1nc2ccccc2[nH]1` (stereo unspecified), with “inactive”; and `CCC(C)(O)CCCC(C)C` (stereo unspecified), with “inactive”; and `O=C(OCc1ccccc1)c1ccccc1O`, with “inactive”. As for `COc1ccc(C(=O)CC(=O)c2ccc(C(C)(C)C)cc2)cc1`, the “activity change” value was 1.6% (inactive).

On to `COC(=O)CCC(=O)OC`, for which the “activity change” value is -10.7% (inactive). `CCCCOCCOCCO`: the Potency result was “inactive”.

As for `C=CC(C)(CCC=C(C)C)OC(C)=O` (stereo unspecified), the Potency result was “inactive”. As for `Cc1ccc(C)c(O)c1C`, the Potency result was “inactive”. On the same count and under the same terms, the value for `Nc1ccc(Cl)cc1Cl` was “inactive”. For the molecule `CC(C)Oc1ccc2c(=O)c(-c3ccccc3)coc2c1`, the Potency entry is “inactive”.

With `O=C(c1ccccc1)c1ccccc1O`, the Potency result was “inactive”. For `c1ccc2sc(SSN3CCOCC3)nc2c1`, the “activity change” value was 28.5% (inactive). Regarding `O=[N+]([O-])c1ccc2c(c1)Cc1ccccc1-2`, the Potency entry is “inactive”. Consider `CCCc1c(OCCCCc2nn[nH]n2)ccc(C(C)=O)c1O`, for which the “activity change” value was -8.21% (inactive). In the case of `Brc1cc(Oc2cc(Br)c(Br)c(Br)c2Br)c(Br)c(Br)c1Br`, the Potency result was “inactive”. `c1ccc2cc(Nc3ccc(Nc4ccc5ccccc5c4)cc3)ccc2c1`: the Potency entry was “inactive”. Regarding `CCOCCOCCO`, the Potency entry is “inactive”. Regarding `CCCCOCCOCCOCCO`, the Potency result is “inactive”. Consider `Nc1ncn([C@@H]2O[C@H](CO)[C@@H](O)[C@H]2O)c(=O)n1`, for which the Potency entry was “inactive”.

With `c1ccc2c(c1)c1cccc3ccc4cccc2c4c31`, the Potency entry is “inactive”.

For `Nc1ncnc2nc[nH]c12`, the Potency entry was “inactive”. As for `CN(C)CCN(Cc1cccs1)c1ccccn1`, the Potency result is “inactive”. Same read-out and setting: the value for `Nc1ccc(S(=O)(=O)Nc2cnc3ccccc3n2)cc1` was “inactive”; that for `CC(C)(C)NC(=O)[C@H]1CC[C@H]2[C@@H]3CC[C@H]4NC(=O)C=C[C@]4(C)[C@H]3CC[C@]12C` was “inactive”. In the case of `C[C@]12CC[C@H]3[C@@H](CCC4=CC(=O)CC[C@@]43C)[C@@H]1CC[C@@H]2C(=O)CO`, the Potency entry is “inactive”. Turning to `CCCCC(CC)COP(=O)(OCC(CC)CCCC)OCC(CC)CCCC` (stereo unspecified), the Potency result is “inactive”.

`Nc1ccc(Nc2ccccc2)cc1`: the Potency entry was “inactive”. For the molecule `CC(C)=CCC/C(C)=C\CO`, the Potency entry is “inactive”. Regarding `CCCCCCCCCC(=O)OC`, the Potency entry is “inactive”. Same read-out and setting: the value for `S=C(NC1CCCCC1)NC1CCCCC1` was “inactive”. Take `Clc1nc(Cl)c(Cl)c(Cl)c1Cl`: the Potency entry was “inactive”.

The next assay can be described thus: qHTS RealTime-Glo MT Cell Viability Assay in HepG2 cells - 0 hour (AID 1224889). Further: nearly all actives have a fitted effect of over 50% in size. Further: potency means the concentration at half of the fitted maximal effect. The settings on record: RealTime-Glo luminescence; series mostly up to 76.8 µM; activity change, negative = cytotoxicity: at the top concentration. The method, boiled down: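 HepG2 cells were seeded at 600 cells/well together with NanoLuc luciferase and a cell-permeant prosubstrate, preincubated 5 h at 37 C/5% CO2, then pin-dosed with compounds in DMSO. Nonlytic luminescence from viable cells was read at each time point.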
A general note: In qHTS, concentration-response curves come from the screen itself.
Turning to `CN1C(C(=O)Nc2ccccn2)=C(O)c2ccccc2S1(=O)=O`, the Potency result was “inactive”. Consider `CC(=O)c1ccccn1`, for which the Potency entry is “inactive”. Consider `O=C(/C=C/c1ccccc1)OCc1ccccc1`, for which the Potency entry is “inactive”. As for `O=C=Nc1ccc(Cc2ccc(N=C=O)cc2)cc1`, the Potency result was “inactive”. In the case of `O=Cc1ccccc1O`, the Potency entry was “inactive”. In the case of `OC(CCl)CCl`, the Potency result is “inactive”. On the same count and under the same terms, the value for `Cc1c(OCC(F)(F)F)ccnc1CS(=O)c1nc2ccccc2[nH]1` (stereo unspecified) was “inactive”; that for `CCC(C)(O)CCCC(C)C` (stereo unspecified) was “inactive”; that for `O=C(OCc1ccccc1)c1ccccc1O` was “inactive”. For the molecule `COc1ccc(C(=O)CC(=O)c2ccc(C(C)(C)C)cc2)cc1`, the Potency result is “inactive”. Turning to `COC(=O)CCC(=O)OC`, the Potency entry is “inactive”. Same read-out and setting: the value for `CCCCOCCOCCO` was “inactive”; that for `C=CC(C)(CCC=C(C)C)OC(C)=O` (stereo unspecified) was “inactive”.

For `Cc1ccc(C)c(O)c1C`, the Potency entry was “inactive”. Same read-out and setting: then `Nc1ccc(Cl)cc1Cl`, with “inactive”; and `CC(C)Oc1ccc2c(=O)c(-c3ccccc3)coc2c1`, with “inactive”; and `O=C(c1ccccc1)c1ccccc1O`, with “inactive”. For the molecule `c1ccc2sc(SSN3CCOCC3)nc2c1`, the Potency result was “inactive”. Still for that read-out and setting: the value for `O=C(c1ccc(OCCN2CCCCC2)cc1)c1c(-c2ccc(O)cc2)sc2cc(O)ccc12` was “inactive”.

As for `O=[N+]([O-])c1ccc2c(c1)Cc1ccccc1-2`, the Potency entry was “inactive”. `CCCc1c(OCCCCc2nn[nH]n2)ccc(C(C)=O)c1O`: the Potency result was “inactive”. With `Brc1cc(Oc2cc(Br)c(Br)c(Br)c2Br)c(Br)c(Br)c1Br`, the Potency result is “inactive”. For the molecule `c1ccc2cc(Nc3ccc(Nc4ccc5ccccc5c4)cc3)ccc2c1`, the Potency result was “inactive”. On the same count and under the same terms, the value for `CCOCCOCCO` was “inactive”; that for `CCCCOCCOCCOCCO` was “inactive”; that for `Nc1ncn([C@@H]2O[C@H](CO)[C@@H](O)[C@H]2O)c(=O)n1` was “inactive”. Take `c1ccc2c(c1)c1cccc3ccc4cccc2c4c31`: the Potency entry was “inactive”. As to `Nc1ncnc2nc[nH]c12`, the Potency result was “inactive”. For the molecule `CN(C)CCN(Cc1cccs1)c1ccccn1`, the Potency result is “inactive”. Take `Nc1ccc(S(=O)(=O)Nc2cnc3ccccc3n2)cc1`: the Potency result is “inactive”. Consider `CC1=CC2C3CC(C=C3C)C2C1` (stereo unspecified), for which the Potency entry is “inactive”.

On to `CC(C)(C)NC(=O)[C@H]1CC[C@H]2[C@@H]3CC[C@H]4NC(=O)C=C[C@]4(C)[C@H]3CC[C@]12C`, for which the “activity change, negative = cytotoxicity” value was -29.8% [at 35.3 µM] (inactive).

Turning to `C[C@]12CC[C@H]3[C@@H](CCC4=CC(=O)CC[C@@]43C)[C@@H]1CC[C@@H]2C(=O)CO`, the Potency is 4.36 µM (active) and 9.52 µM (active).

As for `CCCCC(CC)COP(=O)(OCC(CC)CCCC)OCC(CC)CCCC` (stereo unspecified), the Potency entry is “inactive”.

Turning to `Nc1ccc(Nc2ccccc2)cc1`, the Potency result was “inactive”. In the case of `CC(C)=CCC/C(C)=C\CO`, the Potency entry was “inactive”. On to `CCCCCCCCCC(=O)OC`, for which the Potency entry was “inactive”. With `S=C(NC1CCCCC1)NC1CCCCC1`, the Potency entry is “inactive”.

For the molecule `Clc1nc(Cl)c(Cl)c(Cl)c1Cl`, the Potency entry is “inactive”.
